The target of experiment [1] is Cell division control protein 42 homolog (Homo sapiens) (UniProt P60953). Nature of the experiment: activated mutant Cdc42 GTP-binding inhibitors, dose response, biochemical, multiplex bead flow cytometry, Bodipy-FL-GTP (AID 1333;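 active means fitted half-maximal concentration within the tested dose range, moderate curve steepness, a statistically real signal drop, and little compound fluorescence or tag-binding interference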). In general terms: In flow cytometry, cells or beads pass a laser one at a time.
Sequence of Cell division control protein 42 homolog (Homo sapiens) (P60953 whole entry, looked up): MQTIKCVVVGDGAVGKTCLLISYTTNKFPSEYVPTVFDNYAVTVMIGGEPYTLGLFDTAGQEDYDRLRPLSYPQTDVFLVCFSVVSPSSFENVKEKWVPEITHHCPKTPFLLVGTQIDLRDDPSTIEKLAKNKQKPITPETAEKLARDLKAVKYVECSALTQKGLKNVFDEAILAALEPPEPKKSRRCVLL
Experiment [2] shares this target. Nature of the experiment: wildtype Cdc42 GTP-binding inhibitors, dose response, biochemical, multiplex bead flow cytometry, Bodipy-FL-GTP (AID 1334;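 active means fitted half-maximal concentration within the tested range, moderate curve steepness, significant signal drop, and little compound fluorescence or bead-linkage interference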). As to conditions: bead-based flow cytometry, Bodipy-FL-GTP binding to GST-Cdc42; at 100 µM (top of the series) unless noted.
The target in experiment [3] is GTPase HRas (Homo sapiens) (UniProt P01112). Nature of the experiment: inhibitors of GTP binding to wildtype Ras, dose response, biochemical, multiplex bead flow cytometry (AID 1335). As to conditions: bead-based flow cytometry, Bodipy-GTP binding to GST-Ras; at 100 µM (top of the series) unless noted.
Sequence of GTPase HRas (Homo sapiens) (P01112 whole entry, looked up): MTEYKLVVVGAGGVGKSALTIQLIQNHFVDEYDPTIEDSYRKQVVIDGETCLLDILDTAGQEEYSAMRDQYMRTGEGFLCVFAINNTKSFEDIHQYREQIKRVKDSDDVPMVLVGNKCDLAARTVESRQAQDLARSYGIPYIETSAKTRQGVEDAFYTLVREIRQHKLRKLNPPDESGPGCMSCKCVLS
Experiment [4] has as its system Ras-related protein Rab-7a (dog), GTP binding. Nature of the experiment: Rab7 GTP binding inhibitors, potency, dose response, biochemical, wildtype, multiplex bead flow cytometry (AID 1336; call rule not given here).
The target in experiment [5] is Ras-related C3 botulinum toxin substrate 1 (Homo sapiens) (UniProt P63000). Nature of the experiment: wildtype Rac1 GTP binding inhibitors, dose response, biochemical, multiplex bead flow cytometry (AID 1340;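 active means dose curve with midpoint inside tested range, moderate steepness, plateau gap beyond fit error, low compound glow and bead-link interference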). As to conditions: GST-Rac1 beads, Bodipy-FL-GTP binding; at 100 µM (top of the series) unless noted.
For experiment [6], the target named is GTPase HRas (Homo sapiens) (UniProt P01112). Nature of the experiment: activated Ras mutant GTP binding inhibitors, dose response, biochemical, multiplex bead flow cytometry (AID 1341;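 active means dose-response curve with midpoint inside the tested range, moderate steepness, significant amplitude and little compound fluorescence or bead-attachment interference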;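 further: GST-tagged constitutively activated Ras mutant immobilized on beads and multiplexed with other GTPases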).

For part of these data: Measured potencies and affinities stand elsewhere. Activity calls are given as the source filed them.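 How the source made its calls, unless noted: active means fitted half-maximal concentration within 10 nM to 100 µM, steepness 0.5 to 2, significant signal drop, low assay interference; inactive means the rest.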

`O=C(O)c1cccc(Oc2ccc([N+](=O)[O-])cc2)c1`: the call in experiment [1], in experiment [4] and in experiment [6] was inactive. This molecule also showed a fluorescence, percent of control (lower = inhibition) in experiment [2] of 62.7%. The molecule also returned a GTP binding, percent of control in experiment [3] of 61.7%. The molecule also yielded a GTP binding signal, raw median fluorescence (lower = inhibition) (MCF (arbitrary fluorescence units)) in experiment [5] of 0.

Consider `COc1cccc(C(=O)O)c1OCc1ccccc1Br`, for which the result in experiment [1], in experiment [4] and in experiment [6] was inactive. Besides, the fluorescence, percent of control (lower = inhibition) in experiment [2] was 57%. This molecule returned a GTP binding, percent of control in experiment [3] of 201%. Also, in experiment [5], the GTP binding signal, raw median fluorescence (lower = inhibition) (MCF (arbitrary fluorescence units)) came to 53.6.

For `Cc1ccc(N2C(=O)c3ccccc3C2Nc2cccnc2)nc1` (centres undefined), the result in experiment [1], in experiment [4] and in experiment [6] was inactive. This molecule had a fluorescence, percent of control (lower = inhibition) in experiment [2] of 37%. The GTP binding, percent of control in experiment [3] was determined as 84.5%. For the same molecule, in experiment [5], the GTP binding signal, raw median fluorescence (lower = inhibition) (MCF (arbitrary fluorescence units)) is 272.

In the case of `Cc1ccc(OCCn2cc(C(=O)O)c3ccccc32)cc1C`, the call in experiment [1], in experiment [4] and in experiment [6] was inactive. In experiment [2], this molecule showed a fluorescence, percent of control (lower = inhibition) of 60.4%. The molecule further gave a GTP binding, percent of control in experiment [3] of 85.4%. In experiment [5], this molecule returned a GTP binding signal, raw median fluorescence (lower = inhibition) (MCF (arbitrary fluorescence units)) of 32.5.

For the molecule `COc1ccccc1Nc1nc(-c2c(C)nc3ncccn23)cs1`, the call in experiment [1], in experiment [4] and in experiment [6] was inactive. The molecule further gave a fluorescence, percent of control (lower = inhibition) in experiment [2] of 26.5%. In experiment [3], the GTP binding, percent of control is 57.6%. Further, in experiment [5], the GTP binding signal, raw median fluorescence (lower = inhibition) (MCF (arbitrary fluorescence units)) came to 117.

Regarding `CN(/N=C/C=C/c1ccccc1)C1=NS(=O)(=O)c2ccccc21`, the molecule was classed as inactive in experiment [1], in experiment [4] and in experiment [6]. This molecule showed a fluorescence, percent of control (lower = inhibition) in experiment [2] of 40.3%. The molecule also came in with a GTP binding, percent of control in experiment [3] of 51.8%. In addition, the GTP binding signal, raw median fluorescence (lower = inhibition) (MCF (arbitrary fluorescence units)) in experiment [5] was 124.

For the molecule `CCOC(=O)c1cnc(SCc2ccc(C)cc2)nc1N`, the call in experiment [1], in experiment [4] and in experiment [6] was inactive. The same molecule registered a fluorescence, percent of control (lower = inhibition) in experiment [2] of 32%. The GTP binding, percent of control in experiment [3] is 82.3%. This molecule displayed a GTP binding signal, raw median fluorescence (lower = inhibition) (MCF (arbitrary fluorescence units)) in experiment [5] of 238.

As for `O=C(COc1ncnc2cc([N+](=O)[O-])ccc12)NC(=O)NC1CCCCC1`, the molecule was classed as inactive in experiment [1], in experiment [4] and in experiment [6]. For the same molecule, the fluorescence, percent of control (lower = inhibition) in experiment [2] stood at 31.6%. In experiment [3], the GTP binding, percent of control worked out at 70.8%. Moreover, the GTP binding signal, raw median fluorescence (lower = inhibition) (MCF (arbitrary fluorescence units)) in experiment [5] worked out at 153.

For `O=C1Nc2ccc(Br)cc2C12NNc1ccccc1O2` (centres undefined), the molecule was called inactive in experiment [1], in experiment [4] and in experiment [6]. In experiment [2], this molecule returned a fluorescence, percent of control (lower = inhibition) of 33%. This molecule displayed a GTP binding, percent of control in experiment [3] of 77.8%. This molecule yielded a GTP binding signal, raw median fluorescence (lower = inhibition) (MCF (arbitrary fluorescence units)) in experiment [5] of 182.

In the case of `CCN(CC)c1ccc(/C=C(/C#N)c2nc3ccc(C)cc3[nH]2)c(OC(C)C)c1`, the molecule was classed as inactive in experiment [1], in experiment [4] and in experiment [6]. In experiment [2], this molecule gave a fluorescence, percent of control (lower = inhibition) of 96.1%. Further, the GTP binding, percent of control in experiment [3] is 108%. Besides, in experiment [5], the GTP binding signal, raw median fluorescence (lower = inhibition) (MCF (arbitrary fluorescence units)) came out at 264.

With `COc1cc(NS(=O)(=O)c2ccc(Nc3nc(-c4ccccc4)cs3)cc2)nc(OC)n1`, the molecule was called inactive in experiment [1], in experiment [4] and in experiment [6]. The molecule also displayed a fluorescence, percent of control (lower = inhibition) in experiment [2] of 40.7%. This molecule returned a GTP binding, percent of control in experiment [3] of 53.3%. Moreover, the GTP binding signal, raw median fluorescence (lower = inhibition) (MCF (arbitrary fluorescence units)) in experiment [5] is 138.

With `Cc1cccc(COc2nc3ccccc3cc2C(=O)O)c1`, the result in experiment [1], in experiment [4] and in experiment [6] was inactive. In addition, in experiment [2], the fluorescence, percent of control (lower = inhibition) is 54.8%. In experiment [3], this molecule came in with a GTP binding, percent of control of 213%. The molecule also had a GTP binding signal, raw median fluorescence (lower = inhibition) (MCF (arbitrary fluorescence units)) in experiment [5] of 52.2.

Regarding `COc1ccc(-n2c(NC(=O)c3ccc(Br)o3)c(C#N)c3nc4ccccc4nc32)cc1`, the result in experiment [1], in experiment [4] and in experiment [6] was inactive. Besides, the fluorescence, percent of control (lower = inhibition) in experiment [2] was determined as 24.6%. The molecule also had a GTP binding, percent of control in experiment [3] of 72.7%. For the same molecule, in experiment [5], the GTP binding signal, raw median fluorescence (lower = inhibition) (MCF (arbitrary fluorescence units)) is 169.

As to `Cn1c(=O)c2c(ncn2CC(O)CNc2cccc(Cl)c2)n(C)c1=O` (centres undefined), the outcome in experiment [1], in experiment [4] and in experiment [6] was inactive. In experiment [2], this molecule came in with a fluorescence, percent of control (lower = inhibition) of 47.1%. The GTP binding, percent of control in experiment [3] was 101%. In experiment [5], this molecule had a GTP binding signal, raw median fluorescence (lower = inhibition) (MCF (arbitrary fluorescence units)) of 363.

These data come from PubChem BioAssay.
